Assay outcomes (PubChem BioAssay)
Sfp inh: blocks B. subtilis Sfp PPTase activity; Q9F4F7; Biochemical Sfp PPTase activity, qHTS; Potency, µM, actives largely listed as inhibitors; 310,000 tested, 3.5% active; active means well fitted curve in the direction sought with a large enough effect; inconclusive means small, poorly fitted or top-dose-only effect, or another doubt; inactive means no such curve, though single readings can be large; an effect the other way counts as inactive or inconclusive;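 further: the enzyme is Sfp with the accession as filed and its product quenches rhodamine fluorescence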
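Fluorescence-quenching assay with 15 nM Sfp, 5 uM rhodamine-CoA and 12.5 uM BHQ-2-labelled ybbR peptide in pH 7.6 Hepes/MgCl2 buffer. Enzyme was pre-incubated with compound for 15 min at room temperature. Rate was taken from the 30-min fluorescence change (525/598 nm).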
NPSR antag: blocks cAMP signaling of the human neuropeptide S receptor; Q6W5P4; 220,000 tested, 1% active; CHO-NPSR cells, cAMP TR-FRET, antagonist mode; Potency, µM (series often up to 38.3 µM), usual class: inhibitors; active means well fitted curve in the direction sought with a large enough effect; inconclusive means small, poorly fitted or top-dose-only effect, or another doubt; inactive means no such curve, though single readings can be large; an effect the other way counts as inactive or inconclusive; further: nearly all actives have a fitted effect of over 50% in size
GoLoco inh red: inhibitors of human Gai1-RGS12 GoLoco interaction (red fluorophore); Gai1:RGS12 GoLoco peptide FP, rhodamine, 10 min; Potency, µM (titrated, usually from 61.6 µM), hits mostly inhibitors; 230,000 tested, 0.44% active; AID 880; active means well fitted inhibition curve with a large enough effect, not every such curve was filed as active; inactive means no such curve, though single readings can be large or run the other way; further: nearly all actives have a fitted effect of over 30% in size
Coupling enz: inhibits coupling enzyme system, counter-screen for aldolase hits; activity change, negative = inhibition, % at 58.2 µM, hits read low; coupling enzyme system counterscreen, AmpLite Red fluorescence; 290,000 tested, 0.67% active; in the data active means activity change below about -30%
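Fluorescence at 525 nm excitation and 598 nm emission measured inhibition of the coupled detection system without aldolase. Compounds (at 57.5 uM final) were preincubated 10 min at room temperature with coupling enzyme reagent before a 20 min substrate/AmpLite Red step.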
ALDH1A1 inh: ALDH1A1 (human) enzyme inhibition; Purified ALDH1A1, NADH fluorescence, propionaldehyde substrate; Potency, µM (doses to about 75.3 µM), most hits filed as inhibitors; 220,000 tested, 7.3% active
KDM4E inh: JMJD2E (human) inhibition; 230,000 tested, 1.6% active; Potency, µM (titrated, usually from 57.1 µM), actives largely listed as inhibitors; JMJD2E catalytic domain, FDH-coupled NADH fluorescence (FDH is formaldehyde dehydrogenase); B2RXH2; further: nearly all actives have a fitted effect of over 50% in size
Target sequence (B2RXH2 1-337 limits assumed): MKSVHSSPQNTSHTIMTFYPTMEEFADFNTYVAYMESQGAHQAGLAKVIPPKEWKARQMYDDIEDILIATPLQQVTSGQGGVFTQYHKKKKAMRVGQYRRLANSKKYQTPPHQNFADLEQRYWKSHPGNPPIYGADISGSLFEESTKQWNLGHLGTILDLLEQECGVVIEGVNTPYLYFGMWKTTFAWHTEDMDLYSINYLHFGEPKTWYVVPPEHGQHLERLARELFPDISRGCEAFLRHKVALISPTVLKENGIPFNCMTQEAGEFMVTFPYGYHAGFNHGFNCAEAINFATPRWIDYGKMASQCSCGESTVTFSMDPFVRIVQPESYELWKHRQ
Hits are given with their value; – = inactive; ? = inconclusive; · = no result shown; ! = not active in a repeat; [ ] = another dose, or the depositor's remark. Sampled rows, rich in hits. Any-hit rate of the full collection: about 8.5%. Unless noted, the call rests on the fitted dose curve; in most records, active means well fitted inhibition curve with a large enough effect (not every such curve was filed as active); inconclusive means small, poorly fitted or top-dose-only effect, or another doubt; inactive means no such curve, though single readings can be large or run the other way.

SMILES | Sfp inh | NPSR antag | GoLoco inh red | Coupling enz | ALDH1A1 inh | KDM4E inh
Cn1sc(=O)n(Cc2ccccc2)c1=O | 0.14µM | · | · | – | · | ·
Cc1cccc(NC(=S)Nc2ccc(N3CCOCC3)cc2)c1C | – | – | – | – | – | –
CNC(=S)Nc1ccc(OC)c(OC)c1 | – | – | – | – | – | –
O=[N+]([O-])c1ccc2nc(-c3ccncc3)[nH]c2c1 | – | – | – | – | – | –
COC(=O)[C@@]1(Cc2ccccc2)[C@H]2c3cc(C(=O)N4CCCC4)n(Cc4cccc5ccccc45)c3C[C@H]2CN1C(=O)c1ccccc1 | – | · | – | – | – | –
CCCCC[C@H](O)/C=C/[C@@H]1[C@@H](C/C=C\CCCC(=O)OC)[C@@H](O)C[C@H]1O | 25µM | – | – | – | ? | 4µM
C/C(CC1CC(COCCC(C)C)OC1=O)=N\NC(N)=S (configuration not stated) | 79.4µM | – | – | – | – | –
CC(=O)Nc1cccc(NS(=O)(=O)Cc2ccc(Cl)cc2)c1 | – | – | – | – | 28µM | –
O=C(CN1CCOCC1)Nc1ccc(OCc2ccccc2)cc1 | – | – | – | – | 13µM | –
COc1c(Br)cc(/C=N/n2c(-c3ccccc3)n[nH]c2=S)c(O)c1Br | 50µM | · | · | – | · | ·
CCN(CC)C(=O)C1CCCN(c2ccc([N+](=O)[O-])cc2/C=N/NC(=O)c2ccccc2)C1 (configuration not stated) | – | – | – | – | 28µM | –
COc1ccc(N2C(=O)CC(N(CCc3ccccc3)C(=O)c3ccccc3)C2=O)cc1 (configuration not stated) | – | ? | – | – | · | –
CCN(CC)S(=O)(=O)c1cccc(N=Nc2c(O)c3ccccc3oc2=O)c1 | – | – | – | – | · | –
Cc1ccccc1S(=O)(=O)NCc1cccnc1 | – | – | – | – | – | –
Cc1ccc(CNC(=O)N2CCN(c3ccc(C)cc3)CC2)cc1 | – | · | · | – | · | ·
COc1ccc(-c2noc(CSc3nc4sc(C)c(C)c4c(=O)n3-c3ccccc3)n2)cc1OC | ? | – | – | – | – | –
O=C(c1cccnc1)N1CCN(c2ccc([N+](=O)[O-])cc2Cl)CC1 | – | – | – | – | ? | –
NC(=S)N/N=C\c1c[nH]c2ccccc12 | · | · | –[14.2 µM] | · | –[13.5 µM] | ·
Nc1nc2ccc([N+](=O)[O-])cc2[nH]1 | – | – | – | – | ? | –
CCN1C(=O)C(O)(CC(=O)c2cccc(-n3cccc3)c2)c2ccccc21 (configuration not stated) | – | – | – | – | 4.47µM | –
COC(=O)c1ccc(CSc2nnc(Nc3ccc(OC)cc3)s2)o1 | – | – | – | – | – | –
CC1C/C(=N\NC(=O)c2ccc([N+](=O)[O-])cc2)CC(C)(C)C1 (configuration not stated) | 79µM | – | – | – | · | –
CCOC(=O)c1c(C)[nH]c(C)c1C(=O)CSc1nc2ccccc2c(=O)n1-c1ccccc1C | – | – | – | – | 20µM | –
C=CCNC(=O)CSc1cc([N+](=O)[O-])cc(S(=O)(=O)Cc2ccccc2)c1 | ? | – | – | – | 4.47µM | –
O=C(Cc1ccc(F)cc1)N/N=C/c1ccc(-c2ccc(Cl)c(C(=O)O)c2)o1 | 28.2µM | – | – | – | ? | ?
NC(=O)COC(=O)c1ccccc1SCC(=O)NC1CCCCCC1 | – | – | – | – | 28.2µM | –
CC(C)C[C@H](NC(=O)C1CC(=O)N(c2ccc3c(c2)OCCO3)C1)C(=O)N1CCCCC1 (some centres not stated) | – | · | · | – | · | ·
O=C1CC(Sc2nnnn2-c2ccccc2)C(=O)N1c1cccc(Cl)c1 (configuration not stated) | 13µM | ? | – | – | 0.79µM | –
Cc1ccccc1OCCC(=O)OCC(=O)Nc1cc(S(=O)(=O)N2CCOCC2)ccc1Cl | – | – | – | – | 2.5µM | –
Cn1sc(NC(=O)c2ccccc2Cl)nc1=O | ? | – | – | – | 11µM | –
